The source made the active and inactive calls. Unless noted, calls come from the whole dose curve; as a rule, active = well fitted curve in the direction sought with a large enough effect in the repeat runs; inconclusive = weak or mixed curves; inactive = no such curve, though single readings can be large; an effect the other way counts as inactive or inconclusive.
Key:
[1] = qHTS assay for small molecules that induce genotoxicity in human embryonic kidney cells expressing luciferase-tagged ATAD5 (AID 651632); note: nearly all actives have a fitted effect of over 15% in size
Outline: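 Luminescence read-out: after 16 hr compound exposure at 37C, ATAD5-luciferase HEK293T cells received Amplite, 30 min RT, then CCD imaging. A rise in signal marks genotoxic stress.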

[2] = qHTS assay for small molecule disruptors of the mitochondrial membrane potential - cell viability (AID 720634; calls by dose curve;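 note: human HepG2 liver cancer cells; series mostly up to about 83 µM; nearly all actives have a fitted effect of over 20% in size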)
Outline: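 Luminescence from CellTiter-Glo (ATP content) gave viability in HepG2 cells, read in the same wells as the MMP dye assay after 1 hr compound exposure at 37 C.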

[3] = qHTS assay to test for compound auto fluorescence at 535 nm (green) in HepG2 cells (AID 720675)
[4] = qHTS assay to test for compound auto fluorescence at 460 nm (blue) in HEK293 cells (AID 720678)
Outline: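 Intrinsic compound fluorescence is recorded in live HEK293 cultures after overnight incubation at 37C, 5% CO2, using excitation 405 nm and emission 460 nm. Values are referenced to triamterene.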

[5] = qHTS assay to test for compound auto fluorescence at 590 nm (red) in HEK293 cells (AID 720679)
Outline: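 Red autofluorescence, HEK293 cells: 2,000 cells/well; attach 4-5 hr 37C; add 23 nL cpd or DMSO; incubate o/n 37C 5% CO2; read Ex540/Em590; Rose Bengal sodium reference.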

[6] = qHTS assay to test for compound auto fluorescence at 535 nm (green) in HEK293 cells (AID 720680)
[7] = qHTS assay to test for compound auto fluorescence at 460 nm (blue) in HEK293 cell free culture (AID 720681)
Outline: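 Compounds were added to cell-free DMEM with 10% FBS and fluorescence read directly. The blue channel used 405 nm excitation and 460 nm emission, with triamterene as the reference fluorophore.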

[8] = qHTS assay to test for compound auto fluorescence at 535 nm (green) in HEK293 cell free culture (AID 720682)
Outline: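 Steps: dispense DMEM/10% FBS into empty wells; pin in compound or DMSO; measure fluorescence at 485/535 nm. Values are fluorescein equivalents.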

[9] = qHTS assay to test for compound auto fluorescence at 590 nm (red) in HepG2 cell free culture (AID 720684)
Outline: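 Auto fluorescence equivalency versus Rose Bengal sodium, red channel Ex/Em 540/590 nm; compounds in cell-free MEM/10% FBS; DMSO vehicle control.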

[10] = qHTS assay to test for compound auto fluorescence at 535 nm (green) in HepG2 cell free culture (AID 720686)
[11] = qHTS assay to test for compound auto fluorescence at 460 nm (blue) in HepG2 cells (AID 720687)
Outline: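 HepG2 cells in MEM with 10% FBS, attached overnight at 37 C, were exposed to compound or DMSO for 1 hr at 37 C, 5% CO2. Blue fluorescence was read at 405/460 nm, with triamterene as reference fluorophore.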

[12] = biological target: Glucocorticoid receptor (Homo sapiens) (UniProt P04150); assay: qHTS assay to identify small molecule agonists of the glucocorticoid receptor (GR) signaling pathway (AID 720691; active = well fitted activation curve with a large enough effect in the signal ratio in the repeat runs, not every such curve was filed as active; inconclusive = weak or mixed curves, or effect the other way; inactive = no such curve, though single readings can be large or run the other way; the % refers to the signal ratio; note: potency is the fitted concentration of half-maximal effect)
Outline: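 HeLa GR-bla reporter line; cells pre-incubated 4 h, compound in DMSO 18 h at 37 C; LiveBLAzer B/G FRET substrate 2 h RT; fluorescence intensity read-out.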

[13] = biological target: Glucocorticoid receptor (Homo sapiens) (UniProt P04150); assay: qHTS assay to identify small molecule antagonists of the glucocorticoid receptor (GR) signaling pathway (AID 720692; active = well fitted inhibition curve with a large enough effect in the signal ratio in the repeat runs, not every such curve was filed as active; inconclusive = weak or mixed curves, or effect the other way; inactive = no such curve, though single readings can be large or run the other way; the % refers to the signal ratio)
Outline: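 Read-out: beta-lactamase FRET substrate fluorescence, 2 h at room temperature, in HeLa cells stably carrying a GRE-driven bla reporter. Compounds were co-incubated with 5 nM dexamethasone agonist (final) for 18 h at 37 C.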

[14] = qHTS assay for small molecule agonists of the p53 signaling pathway - cell viability (AID 651633; calls by dose curve;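 note: p53RE-bla HCT reporter cells with a stable beta-lactamase p53 reporter; series mostly up to about 83 µM; nearly all actives have a fitted effect of over 30% in size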)
Outline: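 p53RE-bla cells were treated with compound for 16 hours at 37 C. Cytotoxicity was then measured as CellTiter-Glo luminescence after 30 min at room temperature.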

[15] = qHTS assay for small molecules that induce genotoxicity in human embryonic kidney cells expressing luciferase-tagged ATAD5 - cell viability (AID 651634; calls by dose curve; note: nearly all actives have a fitted effect of over 25% in size)
Outline: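 HEK293T ATAD5-luc cells, 2,000/well; compound 15.5 hr, 37C/5% CO2; CellTiter-Fluor 30 min, 37C; fluorescence read.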

[16] = qHTS assay to test for compound auto fluorescence at 590 nm (red) in HepG2 cells (AID 720674)
Outline: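 Fluorescence at 590 nm emission following 540 nm excitation was recorded from HepG2 wells one hour after compound transfer, with DMSO-only wells as vehicle and Rose Bengal sodium equivalency as the scale.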

[17] = qHTS assay to test for compound auto fluorescence at 460 nm (blue) in HepG2 cell free culture (AID 720685)
Outline: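 Cell-free plates of MEM plus 10% FBS received 23 nL compound or DMSO vehicle; blue-channel (405/460 nm) intensity scored against triamterene as reference fluorophore.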

[18] = qHTS assay to test for compound auto fluorescence at 590 nm (red) in HEK293 cell free culture (AID 720683)
Outline: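 Cell-free wells of DMEM with 10% FBS received compound, and intrinsic fluorescence was read at excitation/emission 540/590 nm. Values expressed as equivalence to Rose Bengal sodium.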

[19] = qHTS assay for small molecule disruptors of the mitochondrial membrane potential (AID 720635); note: potency is the fitted concentration of half-maximal effect
Outline: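 HepG2 cells exposed to compound 1 hr at 37C, then Mito-MPS dye 30 min. Ratio read of aggregate (540/590 nm) versus monomer (490/535 nm) fluorescence.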
% is set by controls: 0 for no effect and ±100 for the full control effect.

Glucocorticoid receptor (Homo sapiens), sequence (P04150 whole entry, looked up): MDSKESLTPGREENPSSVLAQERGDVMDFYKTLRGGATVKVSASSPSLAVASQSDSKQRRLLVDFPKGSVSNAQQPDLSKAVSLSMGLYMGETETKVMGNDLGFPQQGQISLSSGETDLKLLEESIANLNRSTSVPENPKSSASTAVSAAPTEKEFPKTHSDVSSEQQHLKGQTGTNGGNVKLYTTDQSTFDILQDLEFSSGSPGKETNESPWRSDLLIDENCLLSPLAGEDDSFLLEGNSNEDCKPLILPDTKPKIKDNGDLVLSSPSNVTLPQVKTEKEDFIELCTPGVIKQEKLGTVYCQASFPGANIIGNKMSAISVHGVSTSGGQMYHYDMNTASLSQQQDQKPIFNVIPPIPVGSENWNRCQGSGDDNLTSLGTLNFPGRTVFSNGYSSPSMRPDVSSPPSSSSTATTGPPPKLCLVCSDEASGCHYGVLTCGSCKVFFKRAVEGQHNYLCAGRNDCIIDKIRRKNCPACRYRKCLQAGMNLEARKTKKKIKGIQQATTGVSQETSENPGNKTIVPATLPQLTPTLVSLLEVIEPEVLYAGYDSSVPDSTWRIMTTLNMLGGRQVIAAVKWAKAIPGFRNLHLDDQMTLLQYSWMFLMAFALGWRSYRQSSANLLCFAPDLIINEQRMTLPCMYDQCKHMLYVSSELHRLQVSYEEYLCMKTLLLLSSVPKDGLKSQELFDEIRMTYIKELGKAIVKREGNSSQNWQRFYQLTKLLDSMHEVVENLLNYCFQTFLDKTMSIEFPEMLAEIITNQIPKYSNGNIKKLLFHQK

CN1CCN(C2=Nc3cc(F)ccc3Cc3ccccc32)CC1
inactive: Potency [1] | Potency [2] | outcome [3] | outcome [4] | outcome [5] | outcome [6] | outcome [7] | outcome [8] | outcome [9] | outcome [10] | outcome [11] | Potency [12] | Potency [13]

CCCCC(CC)COC(=O)COc1cc(Cl)c(Cl)cc1Cl (stereo unspecified)
inactive: Potency [14] | Potency [15] | Potency [2] | outcome [16] | outcome [3] | outcome [4] | outcome [5] | outcome [6] | outcome [7] | outcome [8] | outcome [9] | outcome [17] | outcome [10] | outcome [11] | Potency [12] | Potency [13]

Cc1ccc(C)c(N)c1
inactive: Potency [1] | Potency [15] | Potency [2] | outcome [16] | outcome [4] | outcome [5] | outcome [6] | outcome [7] | outcome [8] | outcome [18] | outcome [9] | outcome [17] | outcome [10] | outcome [11] | Potency [12] | Potency [13]

NS(=O)(=O)c1cc(-c2nn[nH]n2)c(NCc2cccs2)cc1Cl
inactive: Potency [14] | Potency [15] | Potency [2] | outcome [16] | outcome [3] | outcome [4] | outcome [5] | outcome [6] | outcome [7] | outcome [8] | outcome [18] | outcome [9] | outcome [17] | outcome [10] | outcome [11] | Potency [12] | Potency [13]

Nc1ccc(Oc2ccc(N)c(N)c2)cc1
inactive: Potency [14] | Potency [15] | Potency [2] | outcome [16] | outcome [4] | outcome [5] | outcome [6] | outcome [7] | outcome [8] | outcome [9] | outcome [17] | outcome [11] | Potency [12]
active: Potency [19] 17.2 µM

O=C(O)[C@@H]1CSCN1
inactive: Potency [2] | Potency [19] | outcome [16] | outcome [3] | outcome [4] | outcome [5] | outcome [6] | outcome [7] | outcome [8] | outcome [9] | outcome [10] | outcome [11] | Potency [12] | Potency [13]

Cc1nc(-c2ccccn2)ncc1C(=O)Nn1cc(C)c2cc(F)ccc21
inactive: Potency [14] | Potency [15] | Potency [2] | Potency [19] | outcome [16] | outcome [3] | outcome [4] | outcome [5] | outcome [6] | outcome [7] | outcome [8] | outcome [18] | outcome [9] | outcome [17] | outcome [10] | outcome [11] | Potency [12] | Potency [13]

O=C1CCCCCCCCCCC(=O)OCCO1
inactive: Potency [1] | Potency [15] | outcome [3] | outcome [4] | outcome [5] | outcome [6] | outcome [7] | outcome [8] | outcome [18] | outcome [9] | outcome [17] | outcome [10] | outcome [11] | Potency [13]
active: Potency [19] 27.3 µM

CC1=C(CC(=O)O)c2cc(F)ccc2/C1=C\c1ccc(S(C)(=O)=O)cc1
inactive: Potency [1] | Potency [15] | Potency [2] | outcome [16] | outcome [3] | outcome [4] | outcome [5] | outcome [6] | outcome [7] | outcome [8] | outcome [18] | outcome [9] | outcome [10] | outcome [11]

O=C(O)[C@@H](O)[C@H](O)[C@H](O)[C@@H](O)C(=O)O
inactive: Potency [14] | Potency [15] | Potency [2] | Potency [19] | outcome [16] | outcome [3] | outcome [4] | outcome [5] | outcome [6] | outcome [7] | outcome [8] | outcome [18] | outcome [9] | outcome [17] | outcome [10]

O=C(Cl)c1cccc([N+](=O)[O-])c1
inactive: Potency [14] | Potency [2] | Potency [19] | outcome [16] | outcome [3] | outcome [4] | outcome [5] | outcome [6] | outcome [7] | outcome [8] | outcome [18] | outcome [9] | outcome [17] | outcome [10] | outcome [11] | Potency [12] | Potency [13]

CN(CCCN1c2ccccc2CCc2ccccc21)CC(=O)c1ccc(Cl)cc1
inactive: Potency [15] | Potency [2] | outcome [16] | outcome [3] | outcome [4] | outcome [6] | outcome [7] | outcome [8] | outcome [18] | outcome [9] | outcome [17] | outcome [10] | outcome [11] | Potency [12]

COc1ccc(Nc2ccc(OC)cc2)cc1
inactive: Potency [14] | Potency [2] | outcome [16] | outcome [3] | outcome [4] | outcome [5] | outcome [6] | outcome [7] | outcome [8] | outcome [18] | outcome [9] | outcome [17] | outcome [10] | outcome [11] | Potency [12] | Potency [13]

CCCCC(=O)O[C@]1(C(=O)CO)[C@H](C)C[C@H]2[C@@H]3CCC4=CC(=O)C=C[C@]4(C)[C@@]3(F)[C@@H](O)C[C@@]21C
active: Potency [19] 10.6 µM | Potency [12] 0.0043 µM [inconclusive]
inactive: Potency [1] | Potency [15] | outcome [4] | outcome [5] | outcome [6] | outcome [7] | outcome [8] | outcome [18] | outcome [9] | outcome [10] | outcome [11]

CC(=O)Oc1cc(C(C)C)c(OCCN(C)C)cc1C
inactive: Potency [14] | Potency [15] | fluorescence, relative to Rose Bengal [16] 0.0269% [at 18.6 µM] | fluorescence, % of fluorescein control [3] 0.0486% [at 18.6 µM] | fluorescence, % of triamterene [4] -0.184% [at 18.6 µM] | fluorescence, % of fluorescent control [5] -0.192% [at 18.6 µM] | fluorescence, % of fluorescein [6] -0.013% [at 18.6 µM] | fluorescence, % of fluorescent control [7] -0.142% [at 18.6 µM] | activity change [8] -0.0795% [at 18.6 µM] | fluorescence, % of fluorescent control [18] -0.128% [at 18.6 µM] | fluorescence, % of Rose Bengal [9] -0.418% [at 18.6 µM] | fluorescence, % of fluorescein control [10] -0.0374% [at 18.6 µM] | Potency [12] | Potency [13]
